Source: PubChem
Shown are actives, neighbours in structure and some others; about 22% of the full set was active somewhere.
CYP2C19 act: human CYP2C19 activators, primary screen, biochemical, luminescence; Cytochrome P450 2C19 (Homo sapiens), P33261; recombinant CYP2C19, luciferin-H EGE luminescence; stronger effect = higher value; 0 = fully inhibited enzyme, 1 = untreated enzyme; activation factor at 5 µM; 96,000 tested, under 10 active; AID 1025, 2008;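 active means activation factor of at least 2 at 5 µM in the primary screen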;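 further: 0 = wells with 2.5 mM tranylcypromine and 1 = vehicle-only wells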
Target sequence (P33261 whole entry, looked up): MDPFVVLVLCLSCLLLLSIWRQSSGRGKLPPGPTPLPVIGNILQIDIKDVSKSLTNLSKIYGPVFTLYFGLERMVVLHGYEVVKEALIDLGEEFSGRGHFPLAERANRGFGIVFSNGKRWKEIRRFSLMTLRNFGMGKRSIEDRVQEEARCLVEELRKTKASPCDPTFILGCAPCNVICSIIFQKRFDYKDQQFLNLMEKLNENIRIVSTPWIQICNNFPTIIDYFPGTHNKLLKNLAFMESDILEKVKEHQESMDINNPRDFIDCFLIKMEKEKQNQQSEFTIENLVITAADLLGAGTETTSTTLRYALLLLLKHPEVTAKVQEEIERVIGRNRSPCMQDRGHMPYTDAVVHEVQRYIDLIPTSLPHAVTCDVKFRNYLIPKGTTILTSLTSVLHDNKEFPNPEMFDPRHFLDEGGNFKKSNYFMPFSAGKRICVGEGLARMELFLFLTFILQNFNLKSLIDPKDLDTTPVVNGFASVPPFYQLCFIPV
CYP2C9 inhib: blockers of cytochrome P450 2C9 activity – biochemical, luminescence, ADME assay, primary screen; AID 777, 2007; inhibition, % at 5 µM; CYP2C9 Supersomes, luciferin-H conversion; 96,000 compounds, 20% hits; P11712;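 active means blocking of liver enzyme CYP2C9 beyond about 50% at 5 µM, limit read from the data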
CYP2C9 activ: human CYP2C9 activators, primary screen, biochemical, luminescence | recombinant CYP2C9, luciferin-H conversion; stronger effect = higher value; factor 1 = untreated enzyme, 0 = blocked | activation factor at 5 µM | 96,000 compounds, 1.4% hits | AID 1024, 2008;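 active means activation factor of 2 or more for CYP2C9 at a 5 µM dose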;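 further: 0 = sulfaphenazole-blocked wells and 1 = vehicle-only wells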
CYP2C19 inh: blockers of cytochrome P450 2C19 activity – biochemical, luminescence, ADME assay, primary screen; P33261; CYP2C19 Supersomes, luciferin-H EGE luminescence, 30 min; inhibition, % at 5 µM; 96,000 compounds, 21% hits; AID 778, 2007;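 active means CYP2C19 inhibition above a set limit at 5 µM in the primary screen, cut at about 50% in these data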;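 further: plate controls were negative control wells for no effect and 2.5 mM tranylcypromine positive control for full effect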
Measles CPE: compounds protecting cells from measles virus cytopathic effect, primary screen, measles RdRp inhibitor project, single point, MLSMR library, absorbance; Measles virus-infected cells, CPE protection; protection (pct of control), % at 4 µM; 140,000 compounds, 1.5% hits; AID 841, 2007; in the data active means protection mostly above about 24%, no sharp cut-off; inactive means mostly below about 26%
An asterisk follows results filed as active; / = not tested or not shown.

SMILES	CYP2C19 act	CYP2C9 inhib	CYP2C9 activ	CYP2C19 inh	Measles CPE
O=C(NCC1CCCO1)c1onc(CSc2cccc3ccccc23)c1C(=O)O (stereo unspecified)	0.5	82*	0.2	46	3
C=CCNc1nc(C2(C)CC3(CC(C)OC3=O)C(=O)O2)cs1 (stereo unspecified)	/	/	/	/	4
CCOc1ccc(CCNC(=O)C2CCN(C(=O)N(C)C)CC2)cc1OCC	1	8	0.9	4	7
CN(CCNC(=O)c1cn(C)c2ccc(S(=O)(=O)N(C)C)cc2c1=O)CCc1ccccc1	0.9	47	0.5	6	6
CCC(=O)N1CCN(c2c(Cl)cccc2[N+](=O)[O-])CC1	0.8	18	0.8	21	27
O=C(NCc1ccccc1)c1cc(-c2ccncc2)nc2ccc(S(=O)(=O)N3CCOCC3)cc12	/	/	/	/	2
O=C(Nc1cccs1)OCCN1CCN(Cc2ccccc2)CCC1=O	/	/	/	/	13
Cc1ccc(S(=O)(=O)Nc2nc(C)c(C(=O)Nc3ccccc3)s2)cc1	/	/	/	/	12
O=C(Nc1ccccc1-c1nnc(SCc2ccccc2)o1)c1ccccc1	0.8	79*	0.2	16	3
COc1cccc(N=Cc2ccc(O)cc2O)c1	1	7	0.9	1	35*
Cc1nc(C)c(C(=O)C2=C(O)C(=O)N(CCCn3ccnc3)C2c2ccc(Cl)cc2)s1 (stereo unspecified)	0.8	59*	0.4	24	6
Cc1cccc(C(=O)N2CC3(C)CC2CC(C)(C)C3)c1 (stereo unspecified)	/	/	/	/	15
COc1cccc(-c2cc(C(F)(F)F)nc(-n3cccn3)n2)c1	0.9	8	0.9	14	18
COc1ccc(-c2cc(-c3ccccc3)nc(-c3ccc4c(c3)NC(=O)CO4)c2)cc1	0.9	33	0.7	8	19
Cc1ccc(SCC(=O)Nc2ccc(-c3nnc(-c4ccco4)o3)cc2)cc1	0.6	90*	0.1	36	21
CCOC(=O)N1CCC(N2C(=O)c3ccccc3C2Nc2ccc3c(C)cc(=O)oc3c2)CC1 (stereo unspecified)	0.6	81*	0.2	41	6
C=CCSc1nnc2nc3c(nn12)c1cc(C)ccc1n3CC=C	0.7	56*	0.4	33	24
S=c1[nH]nc(-c2ccco2)n1/N=C/c1cccc(Cl)c1Cl	/	/	/	/	7
COc1ccc(NC(=O)C(NC(=O)c2ccc(=O)[nH]c2)c2ccc(OC)cc2)cc1 (stereo unspecified)	/	/	/	/	12
O=S(=O)(NCCCO)c1ccc2c(c1)Cc1cc(S(=O)(=O)NCCCO)ccc1-2	1	27	0.7	1	4
COc1cc(CN(C)CC(=O)c2[nH]c(C)c(C(C)=O)c2C)ccc1OC(F)F	0.3	70*	0.3	73*	6
Cn1c2ccccc2c(=O)n2c(=O)c3ccccc3cc12	0.3	56*	0.4	68*	4
Cc1ccc(-n2ncc3c(=O)n(CC(=O)OCc4ccccc4)cnc32)cc1	0.5	43	0.6	48	18
O=C(O)CCN1C(=O)c2ccccc2C1=O	1.1	28	0.7	-8	3
CC(C)n1c(C(=O)OCC(=O)NCc2ccc3c(c2)OCO3)cc2occc21	0.9	59*	0.4	12	23
SMILES	CYP2C19 act	CYP2C9 inhib	CYP2C9 activ	CYP2C19 inh	Measles CPE
COc1ccc(N=Cc2cccc(C)c2O)cc1Cl	/	/	/	/	10
O=C(CCCSc1nc2ccccc2s1)NC1=NCCS1	0.2	-47	1.5	83*	4
Cc1ccccc1-c1nc(CS(=O)(=O)CC(=O)Nc2cc(F)ccc2F)c(C)o1	1.1	15	0.9	-9	4
NC(=O)CN1CCOCCOCCOCCOCCOCC1	1.1	5	0.9	-7	9
COc1ccc(Cc2nnc(NC(=O)c3c(-c4ccccc4)noc3C)s2)cc1	0.2	93*	0.1	84*	8
COC(=O)c1sccc1NC(=O)CN1CCN(c2ccc(F)cc2)CC1	0.6	54*	0.5	39	10
COc1ccc(C(C)NC(=O)c2ccc(Cl)cc2)cc1OC (stereo unspecified)	/	/	/	/	15
COc1cc(CC(=O)NCc2ccc3c(c2)OCO3)cc(OC)c1OC	0.3	-11	1.1	74*	4
CC1=C(C(=O)NCCc2ccc(C)cc2)C2(CCC(C)CC2)OC1=O (stereo unspecified)	/	/	/	/	10
Cc1ccc(-c2nnc(N(C)C(=O)c3cccnc3)s2)cc1	0.3	86*	0.1	67*	3
CCOC(=O)C1CCN(c2c(NCc3ccc(C(=O)NC(C)CC)cc3)c(=O)c2=O)CC1 (stereo unspecified)	0.9	59*	0.4	12	8
COc1ccc(S(=O)(=O)N(Cc2cc3cc(C)ccc3[nH]c2=O)CC2CCCO2)cc1 (stereo unspecified)	0.7	60*	0.4	25	1
CC(C)(C)C(=O)NC(Nc1cccc2cccnc12)C(Cl)(Cl)Cl (stereo unspecified)	0.5	54*	0.5	54*	2
COc1cccc(NC(=O)C(C#N)Cc2ccncc2)c1 (stereo unspecified)	0	77*	0.2	100*	/
CCOC(=O)C1CCCc2c1[nH]c1c(C(N)=O)cccc21 (stereo unspecified)	0.6	53*	0.5	39	10
CSc1nc2ccc(NC(=O)C3CCCO3)cc2s1 (stereo unspecified)	1	3	1	2	4
O=C(Nc1nc(=S)ss1)c1ccc(Cl)cc1Cl	0.8	94*	0.1	24	13
CCCCn1cnc2c([nH]c3cc(OC)ccc32)c1=O	0.7	8	0.9	31	17
C/C(N)=C(/C#N)C(=O)COC(=O)C1CCC(C(C)(C)C)CC1 (stereo unspecified)	0.1	84*	0.2	90*	25
CC1(C)N=C(c2cccc(F)c2)C(=O)N1	0.4	11	0.9	60*	3
CCC1=NN(C(=O)c2cccc(Br)c2)C(O)(c2ccc(Br)cc2)C1 (stereo unspecified)	/	/	/	/	2
N#CC1(Cc2ccccc2)c2ccccc2C=CN1C(=O)c1ccccc1 (stereo unspecified)	0.1	72*	0.3	93*	10
Cc1ccsc1C(=O)OC1CCOC1=O (stereo unspecified)	1.1	-127	2.3*	-7	9
COc1ccccc1NC(=O)CN(c1ccc(C)cc1)S(=O)(=O)c1c(C)n[nH]c1C	0.3	96*	0	70*	21
CCCc1cc(C(=O)Nc2cccc(Cl)c2)no1	0.3	8	0.9	66*	15
SMILES	CYP2C19 act	CYP2C9 inhib	CYP2C9 activ	CYP2C19 inh	Measles CPE
NS(=O)(=O)c1ccc(NS(=O)(=O)c2cccs2)cc1	0.9	22	0.8	8	10
COc1ccc(C(=O)N/N=C2/SCC(=O)N2Cc2ccc3c(c2)OCO3)cc1OC	1	23	0.8	-1	22
O=C(OCn1ncc(Cl)c(Cl)c1=O)c1ccccc1Cl	0.2	-17	1.2	78*	2
O=C(Nc1ccc2c(c1)OCCO2)c1cccnc1	1.1	-12	1.1	-14	4
CCc1c(C)sc(NC(=O)CSc2nc3c(c(C(F)(F)F)n2)CCc2ccccc2-3)c1C#N	1.1	3	1	-5	7
CC1CCN(C(=O)COC(=O)c2ccc(Br)o2)CC1	0.4	3	1	60*	26
O=C(CN1CCN(c2ccccn2)CC1)Nc1cc(C(F)(F)F)ccc1Cl	0.7	74*	0.3	26	1
